Several values for one entry are separate records, joined by “and”; a condition that tells them apart may be missing. Identical values can stand only once. Activity calls are given as the source filed them. Unless noted, no stated cut-off is given here; in the data, active means inhibition above about 80%; inactive means the rest.
Legend:
[1] = LFS_MB_P medulloblastoma growth inhibition, cell-based, chromothripsis tumors, cisplatin or BGB combos (AID 1671449); conditions: LFS_MB_P medulloblastoma cells;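 further: cells exposed for 96 hours; 0% = vehicle DMSO and 100% = killing by high DMSO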
[2] = HDN33 neuroblastoma growth inhibition, cell-based, chromothripsis tumors, cisplatin or BGB combos (AID 1671450); conditions: HDN33 neuroblastoma cells, stronger effect = higher value;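 further: cells exposed to compound for four days; 0% = vehicle DMSO and 100% = cell killing by high DMSO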
[3] = ICB984 medulloblastoma cell growth inhibition, synergistic combos for chromothripsis tumors, cisplatin or BGB combos (AID 1671451; call rule not given here;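 further: cells exposed for 96 hours before readout; 0% = vehicle DMSO and 100% = killing by high DMSO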); conditions: ICB984 medulloblastoma cells, drug combinations, stronger effect = higher value
[4] = LFS_MB_1R medulloblastoma cell growth inhibition, synergistic combos for chromothripsis tumors, cisplatin or BGB combos (AID 1671452); conditions: LFS_MB_1R medulloblastoma cells, stronger effect = higher value;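 further: cells exposed for 96 hours before readout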
[5] = HTB85 osteosarcoma cell growth inhibition, synergistic combos for chromothripsis tumors, BGB or cisplatin IC20 combos (AID 1671453); conditions: HTB85 osteosarcoma cells, drug combinations, stronger effect = higher value;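 further: cells exposed for 96 hours before readout; 0% = vehicle DMSO and 100% = high DMSO killing control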
[6] = CRL2098 osteosarcoma cell growth inhibition, synergistic combos for chromothripsis tumors, BGB or cisplatin IC20 combos (AID 1671454); conditions: CRL2098 osteosarcoma cells, drug combinations, stronger effect = higher value;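 further: cells exposed for 96 h before readout; 0% = vehicle DMSO and 100% = killing by high DMSO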
[7] = HD-MB03 medulloblastoma cell growth inhibition, synergistic combos for chromothripsis tumors, BGB or cisplatin IC20 combos (AID 1671455; in the data active means inhibition above about 83%;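 further: 0% = vehicle DMSO and 100% = high DMSO as cytotoxic control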); conditions: HD-MB03 medulloblastoma cells, stronger effect = higher value
[8] = UWB1.289 ovarian carcinoma cell growth inhibition, synergistic combos for chromothripsis tumors, BGB or cisplatin combos (AID 1671456); conditions: UWB1.289 ovarian carcinoma cells, stronger effect = higher value;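 further: cells exposed to compound for four days; 0% = vehicle DMSO and 100% = killing by high DMSO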
[9] = LFS_MB_2R medulloblastoma cell growth inhibition, synergistic combos for chromothripsis tumors, cisplatin combos (AID 1671457); conditions: LFS_MB_2R medulloblastoma cells, stronger effect = higher value;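 further: cells exposed to compound for four days before readout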
[10] = MDA-MB-436 breast carcinoma cell growth inhibition, synergistic combos for chromothripsis tumors, BGB or cisplatin combos (AID 1671458; call rule not given here;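 further: cells exposed for 96 hours; 0% = vehicle DMSO and 100% = killing by high DMSO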); conditions: MDA-MB-436 breast carcinoma growth inhibition, drug combinations, stronger effect = higher value
[11] = UWB1.289_BRCA1 ovarian cancer growth, cell-based, BGB or cisplatin combinations (AID 1671459); conditions: UWB1.289 BRCA1 ovarian carcinoma, drug combinations, stronger effect = higher value
[12] = human astrocyte viability loss, single and combined drugs, cytotoxicity control for chromothriptic childhood tumor combination screen, cell-based, BGB or cisplatin IC20 combos (AID 1671460); conditions: Human astrocytes, drug combinations, stronger effect = higher value;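 further: cells exposed to compounds for 96 hours before viability readout; 0% = vehicle and 100% = killing control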
[13] = growth inhibition of BT084 medulloblastoma cells, cell-based, ICGC_MB145, cisplatin and BGB IC40 combos (AID 1671461); conditions: drug combinations, stronger effect = higher value;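 further: cells exposed to drugs for 96 hours; 0% = vehicle DMSO and 100% = high DMSO full killing control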
[14] = growth inhibition of RCMB18 medulloblastoma cells, cell-based, cisplatin and BGB IC40 combos (AID 1671462); conditions: stronger effect = higher value;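 further: cells exposed to compound for four days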
[15] = growth inhibition of CRL1545 osteosarcoma cells, cell-based, cisplatin and BGB IC20 combos (AID 1671464); conditions: stronger effect = higher value;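 further: cells exposed to compound for 96 hours before readout; 0% = vehicle DMSO and 100% = high DMSO killing control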
[16] = measured here: combination with BGB IC40, at 0.05 µM
[17] = measured here: with BGB IC20 combination, at 0.5 µM
[18] = measured here: with cisplatin IC20 combination, at 0.5 µM
[19] = measured here: combination with cisplatin, at 0.5 µM
[20] = measured here: combination with cisplatin, at 5 µM

Nc1nc(NC2CC2)c2ncn(C3C=CC(CO)C3)c2n1 (stereo not drawn)
inhibition ([1]; at 0.5 µM, stronger effect = higher value): 18.6% (inactive) and 9.78% (inactive)
inhibition ([1]; measured here: combination with BGB IC20, at 0.005 µM): -10.2% and -25.3%
inhibition ([1]; measured here: combination with BGB IC40, at 0.005 µM): -2.6% and -37.7%
inhibition [1, 16]: -13.2% and -43.3%
inhibition ([1]; measured here: combination with cisplatin, at 0.5 µM, stronger effect = higher value): 0.791% and -12%
inhibition ([1]; measured here: combination with cisplatin, at 5 µM, stronger effect = higher value): 42.6% and 20.9%
inhibition ([2]; BGB combo, at 5 µM): 7.05% and 3.14%
inhibition ([2]; at 0.5 µM): -27.8% (inactive) and -12.2% (inactive)
inhibition ([2]; cisplatin combo, at 5 µM): 15.9% and 16.9%
inhibition [2, 17]: -24.7% and -14%
inhibition [2, 18]: -37.5% and -12%
inhibition ([2]; single agent, at 5 µM): 15.7% and 29.8%
inhibition ([3]; BGB IC20 combo, at 0.005 µM): -32.2% and 1.07%
inhibition ([3]; BGB IC40 combo, at 0.005 µM): -10% and -27%
inhibition ([3]; BGB IC40 combo, at 0.05 µM): 11.7% and 20.9%
inhibition ([3]; at 0.5 µM): -15.2% (inactive) and -19.6% (inactive)
inhibition ([3]; cisplatin combo, at 0.05 µM): 9.21% and 18%
inhibition ([3]; cisplatin combo, at 0.5 µM): -8.32% and -16.8%
inhibition ([3]; cisplatin combo, at 5 µM): -66.5% and -40.2%
inhibition ([3]; measured here: 5 uM single agent, at 5 µM): -33.4% and -23.1%
inhibition ([4]; at 0.5 µM): -29.4% (inactive) and -14.1% (inactive)
inhibition [4, 16]: -41.9% and -20.2%
inhibition [4, 19]: -65.7% and -24.2%
inhibition [4, 20]: 10.3% and 37.7%
inhibition ([5]; at 0.5 µM): -22.4% (inactive) and -2.82% (inactive)
inhibition ([5]; measured here: with BGB IC20, at 0.5 µM): -29.8% and -5.83%
inhibition ([5]; measured here: with BGB IC20, at 5 µM): -10.5% and 18.8%
inhibition ([5]; measured here: with cisplatin IC20, at 0.5 µM): -25.7% and -8.4%
inhibition ([5]; measured here: with cisplatin IC20, at 5 µM): 3.54% and 48.9%
inhibition ([5]; single agent, at 5 µM): 15.5% and 29.1%
inhibition ([6]; at 0.5 µM): -73.4% (inactive) and -21.7% (inactive)
inhibition ([6]; measured here: combination with BGB at IC20, at 0.5 µM): -122% and -23.9%
inhibition ([6]; measured here: combination with cisplatin at IC20, at 0.5 µM): -57% and -77.8%
inhibition ([7]; at 0.5 µM): -12.2% (inactive) and -6.69% (inactive)
inhibition ([7]; measured here: combo with BGB at IC20, at 0.5 µM): -5.41% and -19.4%
inhibition ([7]; measured here: combo with cisplatin at IC20, at 0.5 µM): -23.6% and 5.04%
inhibition ([8]; at 0.5 µM): -7.07% (inactive) and -1.31% (inactive)
inhibition ([8]; measured here: inhibition with BGB combination, at 0.05 µM): -16.1% and -7.54%
inhibition ([8]; measured here: inhibition with cisplatin combination, at 0.05 µM): -20.7% and -16.3%
inhibition ([9]; at 0.5 µM): -0.03% (inactive) and -16.7% (inactive)
inhibition [9, 19]: 2.24% and -15.7%
inhibition [9, 20]: -15.7% and 24.3%
inhibition ([10]; at 0.5 µM): 0.7% (inactive) and -5.22% (inactive)
inhibition ([10]; measured here: BGB combination, at 0.5 µM): 5.51% and -4.19%
inhibition ([10]; measured here: BGB combination, at 5 µM): 23.6% and 15.9%
inhibition ([10]; measured here: cisplatin combination, at 0.5 µM): -6.39% and -11.5%
inhibition ([10]; measured here: cisplatin combination, at 5 µM): 25.3% and 12.2%
inhibition ([11]; BGB combination, concentration series, at 5 µM): 21.9% and 44.1%
inhibition ([11]; at 0.5 µM): -6.63% (inactive) and -4.62% (inactive)
inhibition ([11]; cisplatin combination, concentration series, at 5 µM): 36% and 67.6%
inhibition ([12]; at 0.5 µM): -19.5% (inactive) and 11.5% (inactive)
inhibition ([12]; measured here: combo with BGB IC20, at 0.5 µM): -10.8% and 10%
inhibition ([12]; measured here: combo with cisplatin IC20, at 0.5 µM): -38.1% and 8.23%
inhibition ([13]; at 0.5 µM): -4.33% (inactive) and -11.9% (inactive)
inhibition ([13]; cisplatin combination, at 0.5 µM): 6.28% and -30.6%
inhibition ([13]; cisplatin combination, at 5 µM): 27.2% and 36.5%
inhibition ([13]; measured here: BGB IC40 combination 0.05 uM, at 0.05 µM): 4.8% and -24.4%
inhibition ([13]; single agent, at 5 µM): 29.7% and 30.5%
inhibition ([14]; at 0.5 µM): -22.8% (inactive) and -12.3% (inactive)
inhibition ([14]; cisplatin combo, at 5 µM): 15.1% and 15.7%
inhibition ([14]; measured here: BGB IC40 combination, at 0.05 µM): -23.6%
inhibition [14, 19]: -50.2% and -0.496%
inhibition ([14]; single agent, at 5 µM): 16.3% and 21.5%
inhibition ([15]; at 0.5 µM): -22.4% (inactive) and -10.8% (inactive)
inhibition [15, 17]: -35.1% and -4.57%
inhibition [15, 18]: -18.6% and -15.8%
inhibition ([15]; single agent, at 0.05 µM): -49.6% and -25.5%
inhibition ([15]; single agent, at 5 µM): -7.83% and 23.5%
